A number with no mark means an inactive call. Results filed as inconclusive are left out. Where a call stands in place of a potency, no number is given. Activity calls are given as the source filed them. Unless noted, calls follow the shape of the dose curve; as a rule, active = well fitted curve in the direction sought with a large enough effect in the repeat runs; inconclusive = weak or mixed curves; inactive = no such curve, though single readings can be large; an effect the other way counts as inactive or inconclusive.
How the values were obtained:
[1] = molecular target: Thyrotropin receptor (Homo sapiens) (UniProt P16473); test: qHTS assay to identify small molecule antagonists of the thyroid stimulating hormone receptor (TSHR) signaling pathway (AID 1259385; calls by dose curve; also: nearly all actives have a fitted effect of over 20% in size)
Chain of Thyrotropin receptor (Homo sapiens) (P16473 whole entry, looked up): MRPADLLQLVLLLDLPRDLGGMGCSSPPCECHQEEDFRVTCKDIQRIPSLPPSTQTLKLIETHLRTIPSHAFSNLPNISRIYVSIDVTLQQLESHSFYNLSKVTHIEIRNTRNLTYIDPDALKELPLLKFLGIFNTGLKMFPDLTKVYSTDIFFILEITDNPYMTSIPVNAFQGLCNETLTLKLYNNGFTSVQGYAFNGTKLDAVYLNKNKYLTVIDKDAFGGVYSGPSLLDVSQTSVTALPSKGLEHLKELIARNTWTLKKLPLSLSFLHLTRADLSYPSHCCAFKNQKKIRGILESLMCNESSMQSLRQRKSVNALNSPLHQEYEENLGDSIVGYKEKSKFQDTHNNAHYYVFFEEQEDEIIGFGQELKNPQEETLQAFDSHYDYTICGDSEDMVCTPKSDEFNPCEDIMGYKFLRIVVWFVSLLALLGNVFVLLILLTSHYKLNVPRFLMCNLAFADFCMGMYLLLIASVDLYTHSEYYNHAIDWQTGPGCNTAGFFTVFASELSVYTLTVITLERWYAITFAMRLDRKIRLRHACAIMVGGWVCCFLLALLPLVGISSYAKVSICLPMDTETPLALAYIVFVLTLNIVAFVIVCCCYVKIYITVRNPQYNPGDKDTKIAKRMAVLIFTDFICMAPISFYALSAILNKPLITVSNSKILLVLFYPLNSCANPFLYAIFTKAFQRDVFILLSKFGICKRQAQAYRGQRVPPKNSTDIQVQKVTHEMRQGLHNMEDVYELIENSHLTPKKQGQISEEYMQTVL
Method in brief: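 TSHR-HEK293 cells were plated and held 18 h at 37C/5% CO2, then given compound plus Ro20-1724 and stimulated with TSH at 1.5 ng/mL final. After 30 min at room temperature, cAMP was detected with cAMP-d2/anti-cAMP-cryptate (1 h) by fluorescence.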

[2] = qHTS assay to identify small molecule agonists of the estrogen receptor alpha (ER-alpha) signaling pathway in the presence of an antagonist - cell viability counter screen (AID 1259386);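 also: cells exposed to compounds for 22 h at 37 °C before the viability read; nearly all actives have a fitted effect of over 30% in size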; also: potency is read from the fitted curve at half-maximal effect
Method in brief: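 Using estrogen-depleted VM7Luc4E2 cells, the 15-concentration compound series was applied together with 10.0nM ICI-182,780 and incubated 22hr at 37C/5% CO2. Cell viability was then scored by CellTiter-Fluor.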

[3] = molecular target: Progesterone receptor (Homo sapiens) (UniProt P06401); test: qHTS assay to identify small molecule agonists of the progesterone receptor (PR) signaling pathway (AID 1346784; calls by dose curve; also: nearly all actives have a fitted effect of over 30% in size)
Chain of Progesterone receptor (Homo sapiens) (P06401 whole entry, looked up): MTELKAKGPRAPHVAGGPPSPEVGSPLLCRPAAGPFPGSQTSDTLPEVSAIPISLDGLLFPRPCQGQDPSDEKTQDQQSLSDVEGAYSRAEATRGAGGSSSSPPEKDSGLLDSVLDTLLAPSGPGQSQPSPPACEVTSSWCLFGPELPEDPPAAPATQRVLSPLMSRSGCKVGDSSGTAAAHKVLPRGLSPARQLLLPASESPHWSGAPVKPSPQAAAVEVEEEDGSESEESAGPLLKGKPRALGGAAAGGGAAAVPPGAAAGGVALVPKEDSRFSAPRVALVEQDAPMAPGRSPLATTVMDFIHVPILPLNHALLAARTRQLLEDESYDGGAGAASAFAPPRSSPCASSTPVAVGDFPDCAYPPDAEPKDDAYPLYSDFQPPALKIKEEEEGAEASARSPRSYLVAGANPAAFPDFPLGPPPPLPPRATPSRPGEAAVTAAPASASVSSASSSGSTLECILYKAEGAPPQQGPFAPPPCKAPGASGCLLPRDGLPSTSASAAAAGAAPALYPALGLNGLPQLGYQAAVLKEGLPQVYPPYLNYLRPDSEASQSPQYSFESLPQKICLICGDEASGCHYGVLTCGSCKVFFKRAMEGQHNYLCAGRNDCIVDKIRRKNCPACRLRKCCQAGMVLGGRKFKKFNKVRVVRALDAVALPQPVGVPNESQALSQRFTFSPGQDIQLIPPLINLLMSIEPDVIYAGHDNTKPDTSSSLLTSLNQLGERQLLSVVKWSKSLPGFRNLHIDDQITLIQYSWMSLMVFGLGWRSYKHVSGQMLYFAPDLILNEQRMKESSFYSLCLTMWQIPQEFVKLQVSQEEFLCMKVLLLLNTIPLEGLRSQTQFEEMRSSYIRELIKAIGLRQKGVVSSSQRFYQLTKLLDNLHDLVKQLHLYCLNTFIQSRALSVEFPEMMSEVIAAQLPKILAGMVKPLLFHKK
Method in brief: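 Seed PR-UAS-bla HEK 293T cells (2% charcoal-stripped FBS), incubate 6 hr at 37C; add compounds in DMSO, 16 hr at 37C; add LiveBLAzer B/G substrate, 2 hr RT; read fluorescence intensity.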

[4] = molecular target: Progesterone receptor (Homo sapiens) (UniProt P06401); test: qHTS assay to identify small molecule antagonists of the progesterone receptor (PR) signaling pathway (AID 1346795; active = well fitted inhibition curve with a large enough effect in the signal ratio in the repeat runs, not every such curve was filed as active; the % refers to the signal ratio)
Method in brief: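 Screening used a GripTite HEK293T line with PR-responsive UAS-beta-lactamase. Cells were challenged with compound in the presence of 1 nM R5020 final for 16 hr at 37C; B/G FRET substrate, 2 hr room temperature, fluorescence.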

[5] = qHTS assay to identify small molecule agonists of the progesterone receptor (PR) signaling pathway - cell viability counter screen (AID 1346799; calls by dose curve; also: nearly all actives have a fitted effect of over 45% in size)
Method in brief: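 Using the same plates as the PR reporter screen, HEK293T PR-UAS-bla cells received compounds for 16 hr at 37C and were then lysed with CellTiter-Glo; luminescence was read 30 min later at room temperature.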

[6] = qHTS assay to identify small molecule antagonists of the TGF-beta/Smad signaling pathway - cell viability counter screen (AID 1346824); also: nearly all actives have a fitted effect of over 50% in size
Method in brief: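 SBE-bla HEK 293T cells were plated overnight at 37 C, then given compounds in DMSO plus TGF-beta1 (added as 0.25 ng/mL solution) for 5 hr. After the bla read, CellTiter-Glo was added to the same wells and luminescence read after 30 min at room temperature.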

[7] = qHTS assay to identify small molecule agonists of the TGF-beta/Smad signaling pathway (AID 1346859; active = well fitted activation curve with a large enough effect in the signal ratio in the repeat runs, not every such curve was filed as active; the % refers to the signal ratio; also: series mostly up to about 77 µM)
Method in brief: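 Beta-lactamase reporter activity downstream of Smad binding elements was measured in stably transfected HEK 293T cells; compounds were incubated for 5 hr, substrate for 2 hr at room temperature.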

[8] = molecular target: Thyrotropin-releasing hormone receptor (Homo sapiens) (UniProt P34981); test: qHTS assay to identify small molecule antagonists of the thyrotropin-releasing hormone receptor (TRHR) signaling pathway (AID 1346877; active = well fitted inhibition curve with a large enough effect in the repeat runs, not every such curve was filed as active; also: series mostly up to about 51 µM)
Chain of Thyrotropin-releasing hormone receptor (Homo sapiens) (P34981 whole entry, looked up): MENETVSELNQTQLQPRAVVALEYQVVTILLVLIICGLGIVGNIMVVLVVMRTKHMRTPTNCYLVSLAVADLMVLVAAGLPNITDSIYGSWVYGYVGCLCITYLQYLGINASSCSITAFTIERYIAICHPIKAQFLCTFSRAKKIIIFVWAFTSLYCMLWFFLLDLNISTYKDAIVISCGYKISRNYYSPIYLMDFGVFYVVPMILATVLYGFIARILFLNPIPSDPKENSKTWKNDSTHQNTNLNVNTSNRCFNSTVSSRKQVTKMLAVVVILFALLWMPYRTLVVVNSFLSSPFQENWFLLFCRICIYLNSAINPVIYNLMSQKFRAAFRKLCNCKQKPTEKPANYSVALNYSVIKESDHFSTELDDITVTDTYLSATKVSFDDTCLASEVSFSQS
Method in brief: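 Calcium signal in dye-loaded TRHR/HEK293 cells; compounds added 5 min before TRH (1 nM final); fluorescence monitored 3 min at 1 s steps.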

[9] = molecular target: Thyrotropin-releasing hormone receptor (Homo sapiens) (UniProt P34981); test: qHTS assay to identify small molecule agonists of the thyrotropin-releasing hormone receptor (TRHR) signaling pathway (AID 1346891; calls by dose curve;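 also: HEK293 cells expressing TRHR with calcium dye readout; series mostly up to about 58 µM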)
Method in brief: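 Overnight-plated (18 h, 37 °C, 5% CO2) TRHR-Hek293 cells; 2 h calcium dye at 37 °C; compound in DMSO; 3-min kinetic fluorescence read.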

[10] = Human pregnane X receptor (PXR) small molecule agonists, qHTS cell viability counter screen (AID 1346977); also: nearly all actives have a fitted effect of over 50% in size
Method in brief: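 After a 5hr pre-incubation, PXR-Luc HepG2 cells received compounds plus positive control in DMSO and were kept 24hr at 37C. Cell viability was quantified by fluorescence from CellTiter-Fluor added for the final hour.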

[11] = Caspase-3/7 induction in HepG2 cells by small molecules, qHTS assay (AID 1346978); also: nearly all actives have a fitted effect of over 15% in size
Method in brief: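 Wild-type HepG2 cells (2,000/well) were settled 5 h at 37 C, 5% CO2, then exposed to compounds in DMSO for 17 h. Caspase-3/7 activity was read by luminescence 30 min after adding Caspase-Glo 3/7 reagent at room temperature.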

[12] = Caspase-3/7 induction in CHO-K1 cells by small molecules, qHTS cell viability counter screen (AID 1346979); also: nearly all actives have a fitted effect of over 35% in size; also: potency is read from the fitted curve at half-maximal effect
Method in brief: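 Multiplexed with Caspase-Glo 3/7 in CHO-K1 cells, this counter screen added CellTiter-Fluor after 16hr of compound exposure and recorded fluorescence 1hr later.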

[13] = Caspase-3/7 induction in CHO-K1 cells by small molecules, qHTS assay (AID 1346980); also: nearly all actives have a fitted effect of over 15% in size
Method in brief: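 Wild-type cells were seeded at 1,500 per well and settled 5 hr at 37 C, 5% CO2, then exposed to DMSO-dissolved compounds for 17 hr. Caspase-Glo 3/7 reagent was added, and luminescence was read after 30min at room temperature.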

[14] = Caspase-3/7 induction in HepG2 cells by small molecules, qHTS cell viability counter screen (AID 1346981); also: nearly all actives have a fitted effect of over 30% in size; also: potency is read from the fitted curve at half-maximal effect
Method in brief: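 After a 5-hr attachment period at 37 C and 5% CO2, wild-type HepG2 cells received compounds in DMSO. Sixteen hours later CellTiter-Fluor was dispensed and the fluorescent signal quantified after a further hour.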

[15] = molecular target: Nuclear receptor subfamily 1 group I member 2 (Homo sapiens) (UniProt O75469); test: Human pregnane X receptor (PXR) small molecule agonists, qHTS assay (AID 1346982); also: nearly all actives have a fitted effect of over 35% in size; also: potency is read from the fitted curve at half-maximal effect
Chain of Nuclear receptor subfamily 1 group I member 2 (Homo sapiens) (O75469 whole entry, looked up): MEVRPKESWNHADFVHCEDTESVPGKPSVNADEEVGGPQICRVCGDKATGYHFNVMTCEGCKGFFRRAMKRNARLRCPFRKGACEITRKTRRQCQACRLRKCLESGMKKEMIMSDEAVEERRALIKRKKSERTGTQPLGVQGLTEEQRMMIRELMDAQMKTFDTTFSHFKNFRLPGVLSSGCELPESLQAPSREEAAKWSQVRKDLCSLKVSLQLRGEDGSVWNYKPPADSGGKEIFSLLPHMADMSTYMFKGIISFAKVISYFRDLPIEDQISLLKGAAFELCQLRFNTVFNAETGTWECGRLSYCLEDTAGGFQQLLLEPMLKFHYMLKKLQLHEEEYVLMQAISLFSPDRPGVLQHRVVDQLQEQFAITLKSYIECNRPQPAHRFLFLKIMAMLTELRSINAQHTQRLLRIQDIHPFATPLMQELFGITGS
Method in brief: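 Tox21 qHTS; PXR-Luc HepG2; compounds pinned from DMSO; 24 hr, 37 C; ONE-Glo luciferase detection, 30 min room temperature.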

[16] = qHTS assay to identify small molecule agonists of the TGF-beta/Smad signaling pathway - cell viability counter screen (AID 1346829); also: top concentration of the series differs between compounds; nearly all actives have a fitted effect of over 45% in size
Method in brief: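 Compound-treated SBE-bla HEK 293T cells (5 hr, 37 C) were assessed for viability with CellTiter-Glo in parallel with the reporter read.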

[17] = molecular target: Nuclear receptor subfamily 1 group I member 2 (Rattus norvegicus) (UniProt Q9R1A7); test: Rat pregnane X receptor (rPXR) activation by small molecules, qHTS assay (AID 1346983); settings: rPXR luciferase reporter cells, One-Glo luminescence, 24 h; stronger effect = higher value; also: nearly all actives have a fitted effect of over 20% in size
Chain of Nuclear receptor subfamily 1 group I member 2 (Rattus norvegicus) (Q9R1A7 whole entry, looked up): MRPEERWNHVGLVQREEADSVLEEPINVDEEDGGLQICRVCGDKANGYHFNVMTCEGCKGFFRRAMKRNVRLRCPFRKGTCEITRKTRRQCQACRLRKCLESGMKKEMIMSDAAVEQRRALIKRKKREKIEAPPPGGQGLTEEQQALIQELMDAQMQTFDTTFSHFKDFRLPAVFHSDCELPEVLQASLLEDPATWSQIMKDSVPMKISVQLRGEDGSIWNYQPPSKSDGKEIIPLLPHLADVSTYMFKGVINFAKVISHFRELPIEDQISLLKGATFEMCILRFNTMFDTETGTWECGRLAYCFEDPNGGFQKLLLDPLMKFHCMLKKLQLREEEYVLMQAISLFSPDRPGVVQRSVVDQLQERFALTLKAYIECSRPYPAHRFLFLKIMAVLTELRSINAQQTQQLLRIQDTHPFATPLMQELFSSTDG
Method in brief: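 Cell-based rPXR luciferase reporter assay, 2,000 cells per well, rested 5hr at 37 C before compound addition in DMSO, then 24 hr at 37 C. One-Glo reagent was added and luminescence read after 30 min at room temperature.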

[18] = molecular target: Nuclear receptor subfamily 1 group I member 2 (Homo sapiens) (UniProt O75469); test: Human pregnane X receptor (PXR) activation by small molecules, qHTS assay (AID 1346985); also: nearly all actives have a fitted effect of over 40% in size
Method in brief: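 DPX-2 cells (HepG2 co-transfected with a PXR response element and a CYP3A4-promoter luciferase construct) were seeded at 2,000 per well, rested 5 hr at 37C, then exposed to DMSO-dissolved compounds for 24 hr. Activation was read as luciferase luminescence.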

[19] = qHTS assay to identify small molecule antagonists of the progesterone receptor (PR) signaling pathway - cell viability counter screen (AID 1346798); also: series mostly up to about 92 µM; nearly all actives have a fitted effect of over 50% in size
Method in brief: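 Measures cytotoxicity in parallel with the PR antagonist reporter read: HEK293T PR-UAS-bla cells get compound and R5020 for 16 hr, and remaining viable cells are quantified by CellTiter-Glo luminescence.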

[20] = molecular target: Nuclear receptor subfamily 1 group I member 2 (Homo sapiens) (UniProt O75469); test: CYP3A4 induction through human pregnane X receptor (PXR) by small molecules, qHTS assay (AID 1346984); also: nearly all actives have a fitted effect of over 40% in size
Method in brief: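 Cells (DPX-2; HepG2 with PXR element plus CYP3A4-promoter luciferase) settled 5hr, then were treated 24hr at 37C. A 3hr, 3uM-final Luciferin-IPA step preceded luminescence measurement with One-Glo.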

Compound | outcome [1] | Potency [2] | Potency [3] | Potency [4] | Potency [5] | outcome [6] | outcome [7] | outcome [8] | outcome [9] | Potency [10] | Potency [11] | Potency [12] | outcome [13] | Potency [14] | Potency [15] | outcome [16] | max activation [17] | Potency [18] | Potency [19] | Potency [20]
CCc1ccc(C=O)cc1 | inactive | inactive | inactive | inactive | inactive | inactive | inactive | inactive | inactive | inactive | inactive | inactive | inactive | inactive | inactive |  |  |  |  | 
O=S(=O)(O)CCN1CCN(CCO)CC1 | inactive | inactive | inactive | inactive |  | inactive | inactive | inactive | inactive | inactive | inactive | inactive | inactive | inactive | inactive | inactive |  |  |  | 
COC(=O)CCc1ccc(OCC(O)CNC(C)C)cc1 (stereo not given) | inactive | inactive | inactive | inactive | inactive | inactive | inactive | inactive | inactive | inactive | inactive | inactive | inactive |  | inactive | inactive |  |  |  | 
CCN(C)C(=O)Oc1cccc([C@H](C)N(C)C)c1 | inactive | inactive | inactive | inactive | inactive | inactive | inactive | inactive | inactive | inactive | inactive | inactive | inactive | inactive | inactive |  | 7.36% | inactive |  | 
COc1ccc2nc(SCc3ncc(C)c(OC)c3C)[nH]c2c1 | inactive | inactive | inactive |  | inactive | inactive | inactive |  |  | inactive | inactive | inactive | inactive | inactive | 23.7 µM (active) | inactive |  |  | inactive | 
Nc1ccc([N+](=O)[O-])c(N)c1 | inactive | 29.9 µM (active) | inactive |  | inactive | inactive |  | inactive | inactive |  | inactive | 53.1 µM (active) | inactive |  |  |  |  |  | inactive | 
N[C@@H](CCC(=O)Nc1ccc([N+](=O)[O-])cc1)C(=O)O | inactive | inactive | inactive |  | inactive | inactive | inactive | inactive | inactive |  | inactive | inactive | inactive | 54.5 µM (active) | inactive | inactive |  |  | inactive | 
O=C(Nc1ccc(Cl)c(Cl)c1)C1CC1 | inactive | inactive | inactive |  |  | inactive |  | inactive | inactive |  | inactive |  | inactive |  | 29.8 µM (active) | inactive | -0.7% |  | inactive | inactive
O=C(CCNNC(=O)c1ccncc1)NCc1ccccc1 | inactive | inactive | inactive | inactive | inactive | inactive | inactive | inactive | inactive | inactive | inactive |  | inactive | inactive | inactive | inactive |  |  |  | 

From PubChem BioAssay (Tox21)
